A number with no mark means an inactive call.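 Rule for the calls, unless noted: active = inhibition above the screen-wide mean plus 3 SD, about 51%; inactive = the rest.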

The source of these data is PubChem BioAssay.

Chain of ATP-binding cassette sub-family B member 6 (Homo sapiens) (Q9NP58 whole entry, looked up): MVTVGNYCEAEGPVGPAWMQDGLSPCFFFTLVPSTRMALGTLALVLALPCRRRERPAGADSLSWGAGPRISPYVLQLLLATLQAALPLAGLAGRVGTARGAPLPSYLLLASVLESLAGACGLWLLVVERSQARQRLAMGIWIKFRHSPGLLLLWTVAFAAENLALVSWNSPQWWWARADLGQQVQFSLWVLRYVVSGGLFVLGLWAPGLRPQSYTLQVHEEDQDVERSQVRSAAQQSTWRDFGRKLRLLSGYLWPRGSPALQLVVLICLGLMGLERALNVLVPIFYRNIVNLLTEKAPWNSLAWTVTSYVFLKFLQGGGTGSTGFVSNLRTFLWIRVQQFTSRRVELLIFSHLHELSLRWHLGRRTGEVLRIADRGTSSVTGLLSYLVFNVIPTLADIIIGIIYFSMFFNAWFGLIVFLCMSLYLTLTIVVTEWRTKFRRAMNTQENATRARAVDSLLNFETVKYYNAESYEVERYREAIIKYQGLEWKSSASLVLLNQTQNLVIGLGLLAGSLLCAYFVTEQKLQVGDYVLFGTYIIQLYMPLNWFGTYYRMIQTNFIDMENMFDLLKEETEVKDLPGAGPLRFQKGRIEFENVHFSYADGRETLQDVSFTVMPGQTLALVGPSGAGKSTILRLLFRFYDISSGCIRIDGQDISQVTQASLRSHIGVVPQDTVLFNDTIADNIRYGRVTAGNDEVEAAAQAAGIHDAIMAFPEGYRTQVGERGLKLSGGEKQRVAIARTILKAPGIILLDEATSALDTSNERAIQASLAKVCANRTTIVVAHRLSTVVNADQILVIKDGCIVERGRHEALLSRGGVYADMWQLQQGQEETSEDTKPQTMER

One assay addresses ATP-binding cassette sub-family B member 6 (Homo sapiens) (UniProt Q9NP58). Description: ABCB6 transporter inhibitors, pilot screen, K562-ABCB6 cells, flow cytometry, validation set (AID 588550).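 Note: 0% = DMSO wells and 100% = benzethonium chloride 70 µM positive control.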 The conditions noted are these: K562-ABCB6 porphyrin accumulation, 1 h, at 10 µM, active compounds read high.
Turning to `CCC(C)NCCOc1ccc(C(C)(C)c2ccccc2)cc1` (stereo not given), the inhibition was -5%.

Consider `O=C(NCc1ccc(N2CCCC2=O)cc1)c1ccc(F)cc1`, for which the inhibition was 2%.

`CC1(C)O[C@@H]2C[C@H]3[C@@H]4C[C@H](F)C5=CC(=O)CC[C@]5(C)[C@H]4[C@@H](O)C[C@]3(C)[C@]2(C(=O)CO)O1`: the inhibition was 12%.

On to `N/C(=N\OC(=O)CCCOc1ccc(Cl)cc1Cl)c1ccncc1`, for which the inhibition was -7%.

For the compound `COCCCN1C(=O)/C(=C\c2cccs2)C(C(=O)OC)=C1C`, the inhibition was 5%.

On to `Cc1ccc2nc(C)c3c(c2c1)OC(C(C)(Cl)Br)C3` (stereo not given), for which the inhibition is 1%.

With `CC12COC3(C(=O)Nc4ccc(F)cc4)CC1CCC32C` (stereo not given), the inhibition was 10%.

Consider `Cc1ccnc(NS(=O)(=O)c2ccc(N)cc2)n1`, for which the inhibition is -3%.

Turning to `CC1(C)CC(=O)c2cnc(NC(=O)C3CCCC3)nc2C1`, the inhibition is -50%.

As for `COc1ccc(CCN2CNc3c(c(=O)n(C)c(=O)n3C)C2)cc1OC`, the inhibition is -5%.

Regarding `O=C(O)CCCc1ccccc1`, the inhibition was 19%.

Regarding `CCCNCC(O)COc1ccccc1C(=O)CCc1ccccc1` (stereo not given), the inhibition was -1%.

In the case of `COc1ccc(C(=O)O)cc1F`, the inhibition was -3%.

On to `COc1cc(C)nc(-n2nc(C)cc2OC)n1`, for which the inhibition is 2%.

Regarding `CCCCCCC(=O)N(O)C1CC(=O)N(Cc2ccccc2)C1=O` (stereo not given), the inhibition is 9%.

`CC(=O)N1CCN(c2ccc(NC(=O)/C=C/c3ccccc3)cc2)CC1`: the inhibition was -1%.

Take `Cc1ccc(Nc2ncccc2C(=O)O)cc1C`: the inhibition is 15%.

With `CCCCCCCC(=O)OCC(O)CO` (stereo not given), the inhibition was 5%.

With `CSCCC(NC(C)=O)C(=O)Oc1ccc2c3c(c(=O)oc2c1)CCCC3` (stereo not given), the inhibition was 11%.

Turning to `CC(C)CN1CCN(Cc2ccc(C#CC(C)(C)O)cc2)CC1CCO` (stereo not given), the inhibition is 9%.

`Cc1nc(C2CC(=O)OC23CCCCC3)cs1` (stereo not given): the inhibition is 7%.

For `CO[C@H]1C=CO[C@@]2(C)Oc3c(C)c(O)c4c(O)c(c(C=NN5CCN(C)CC5)c(O)c4c3C2=O)NC(=O)C(C)=CC=C[C@H](C)[C@H](O)[C@@H](C)[C@@H](O)[C@@H](C)[C@H](OC(C)=O)[C@@H]1C`, the inhibition was 12%.

`COc1cccc(-n2cc(CNCc3c(C(=O)N(C)C)nc4ccc(Cl)cn34)cn2)c1`: the inhibition was 19%.

For the compound `S=C(c1ccc2c(c1)OCO2)N1CCCCC1`, the inhibition is 12%.

With `CC(C)Oc1ccc2c(=O)c(-c3ccccc3)coc2c1`, the inhibition is 13%.

`CCn1cc(CN2N=C(C)CC2c2ccccc2)c(C)n1` (stereo not given): the inhibition is 3%.

For the compound `CCCCOc1ccc(C(=O)CCN2CCCCC2)cc1`, the inhibition was 7%.

Regarding `NCCCC(N)(C(=O)O)C(F)F` (stereo not given), the inhibition was -5%.

For the compound `C[N+](C)(C)CCOP(=O)([O-])OC[C@H](O)CO`, the inhibition was 22%.

Regarding `O=C(O)C1CCN(C(=O)COc2ccc3c4c(c(=O)oc3c2)CCC4)CC1`, the inhibition is 3%.

Turning to `COc1ccc(OC)c(S(=O)(=O)N2CCCc3ccccc32)c1`, the inhibition is 24%.

With `COc1ccc2[nH]c(=O)c3c(c2c1)OC(C)(C)C=C3`, the inhibition is 6%.

`CCN1CCN(C(=S)c2ccc(OC)cc2)CC1`: the inhibition is 9%.

For `C=CCOc1ccc(C(=O)CC)cc1OC`, the inhibition was -4%.

`CCc1cccc2c3c([nH]c12)C(CC)(CC(=O)O)OCC3` (stereo not given): the inhibition was -5%.

Regarding `COc1ccc(OC(C)C(=O)Nc2ccccc2F)cc1` (stereo not given), the inhibition was 8%.

Consider `CCCC(=O)Nc1ccccc1NC(C)=O`, for which the inhibition is 0%.

Turning to `O=C(O)CCCCCCNC(=O)c1cncc(O)c1`, the inhibition was -5%.

Take `COc1ccc(Br)cc1C(=O)Nc1ccc(C(=O)O)cc1`: the inhibition was -4%.

For `CC[N+]1(CC)CC2=Cc3ccccc3CC2C1` (stereo not given), the inhibition was 13%.

Test system in the next assay: not listed separately
Briefly: promoters of myeloid differentiation in arrested cells, primary screen, cell-based, GFP/MAC1 double positive, flow cytometry, validation set (AID 588685;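 active = differentiation response of at least 50%, scaled between solvent and reference control, from cells with both markers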;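 note: compound exposure lasts four days before antibody staining and flow analysis; 0% = DMSO wells and 100% = 5 µM fulvestrant positive control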). The conditions noted are these: ER-HoxA9 marrow cells, active compounds read high, normalized: vehicle 0, fulvestrant 100.
Regarding `CCC(C)NCCOc1ccc(C(C)(C)c2ccccc2)cc1` (stereo not given), the differentiation response was 9.04%.

On to `O=C(NCc1ccc(N2CCCC2=O)cc1)c1ccc(F)cc1`, for which the differentiation response is 1.91%.

In the case of `CC1(C)O[C@@H]2C[C@H]3[C@@H]4C[C@H](F)C5=CC(=O)CC[C@]5(C)[C@H]4[C@@H](O)C[C@]3(C)[C@]2(C(=O)CO)O1`, the differentiation response was 34.9%.

On to `N/C(=N\OC(=O)CCCOc1ccc(Cl)cc1Cl)c1ccncc1`, for which the differentiation response was 4.2%.

Regarding `COCCCN1C(=O)/C(=C\c2cccs2)C(C(=O)OC)=C1C`, the differentiation response is -20%.

Regarding `Cc1ccc2nc(C)c3c(c2c1)OC(C(C)(Cl)Br)C3` (stereo not given), the differentiation response is 15.2%.

With `CC12COC3(C(=O)Nc4ccc(F)cc4)CC1CCC32C` (stereo not given), the differentiation response was -1.64%.

For `Cc1ccnc(NS(=O)(=O)c2ccc(N)cc2)n1`, the differentiation response was 1.28%.

`CC1(C)CC(=O)c2cnc(NC(=O)C3CCCC3)nc2C1`: the differentiation response was 10%.

For `COc1ccc(CCN2CNc3c(c(=O)n(C)c(=O)n3C)C2)cc1OC`, the differentiation response is -4%.

Turning to `O=C(O)CCCc1ccccc1`, the differentiation response was 0.24%.

For `CCCNCC(O)COc1ccccc1C(=O)CCc1ccccc1` (stereo not given), the differentiation response is -0.73%.

In the case of `COc1ccc(C(=O)O)cc1F`, the differentiation response was -8.96%.

On to `COc1cc(C)nc(-n2nc(C)cc2OC)n1`, for which the differentiation response is 8.06%.

For `CCCCCCC(=O)N(O)C1CC(=O)N(Cc2ccccc2)C1=O` (stereo not given), the differentiation response is -4.64%.

As for `CC(=O)N1CCN(c2ccc(NC(=O)/C=C/c3ccccc3)cc2)CC1`, the differentiation response was -11.9%.

`Cc1ccc(Nc2ncccc2C(=O)O)cc1C`: the differentiation response is 6.55%.

With `CCCCCCCC(=O)OCC(O)CO` (stereo not given), the differentiation response is 2.2%.

As for `CSCCC(NC(C)=O)C(=O)Oc1ccc2c3c(c(=O)oc2c1)CCCC3` (stereo not given), the differentiation response was 0.24%.

As to `CC(C)CN1CCN(Cc2ccc(C#CC(C)(C)O)cc2)CC1CCO` (stereo not given), the differentiation response is -2.46%.

On to `Cc1nc(C2CC(=O)OC23CCCCC3)cs1` (stereo not given), for which the differentiation response is -20%.

In the case of `CO[C@H]1C=CO[C@@]2(C)Oc3c(C)c(O)c4c(O)c(c(C=NN5CCN(C)CC5)c(O)c4c3C2=O)NC(=O)C(C)=CC=C[C@H](C)[C@H](O)[C@@H](C)[C@@H](O)[C@@H](C)[C@H](OC(C)=O)[C@@H]1C`, the differentiation response is 2.46%.

On to `COc1cccc(-n2cc(CNCc3c(C(=O)N(C)C)nc4ccc(Cl)cn34)cn2)c1`, for which the differentiation response was 10%.

With `S=C(c1ccc2c(c1)OCO2)N1CCCCC1`, the differentiation response is -10.4%.

Consider `CC(C)Oc1ccc2c(=O)c(-c3ccccc3)coc2c1`, for which the differentiation response was -5.73%.

Take `CCn1cc(CN2N=C(C)CC2c2ccccc2)c(C)n1` (stereo not given): the differentiation response is -29.6%.

As for `CCCCOc1ccc(C(=O)CCN2CCCCC2)cc1`, the differentiation response is 4.2%.

For `NCCCC(N)(C(=O)O)C(F)F` (stereo not given), the differentiation response is -4.57%.

Regarding `C[N+](C)(C)CCOP(=O)([O-])OC[C@H](O)CO`, the differentiation response is -6.03%.

For `O=C(O)C1CCN(C(=O)COc2ccc3c4c(c(=O)oc3c2)CCC4)CC1`, the differentiation response is -1.05%.

In the case of `COc1ccc(OC)c(S(=O)(=O)N2CCCc3ccccc32)c1`, the differentiation response was -8.96%.

With `COc1ccc2[nH]c(=O)c3c(c2c1)OC(C)(C)C=C3`, the differentiation response was 8.8%.

Consider `CCN1CCN(C(=S)c2ccc(OC)cc2)CC1`, for which the differentiation response is -20%.

`C=CCOc1ccc(C(=O)CC)cc1OC`: the differentiation response is -6.03%.

On to `CCc1cccc2c3c([nH]c12)C(CC)(CC(=O)O)OCC3` (stereo not given), for which the differentiation response is 3.18%.

Regarding `COc1ccc(OC(C)C(=O)Nc2ccccc2F)cc1` (stereo not given), the differentiation response was -6.03%.

In the case of `CCCC(=O)Nc1ccccc1NC(C)=O`, the differentiation response is -1.65%.

For `O=C(O)CCCCCCNC(=O)c1cncc(O)c1`, the differentiation response was -4%.

`COc1ccc(Br)cc1C(=O)Nc1ccc(C(=O)O)cc1`: the differentiation response was 5.13%.

Take `CC[N+]1(CC)CC2=Cc3ccccc3CC2C1` (stereo not given): the differentiation response was 0%.
